Consider 29 molecules from PubChem BioAssay (NCI).

This is part of a sample that, as a whole, favours compounds with a hit. Of some 83,000 tested, about 20% had one in any assay.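 Single-dose data. Exposure time 48 hours. Values below 10 considered active.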 A number with no mark means an inactive call. Activity calls are given as the source filed them.

In one experiment the test system is SW-620 colon. The experiment in a line: NCI-60 one-dose screen, 48 h (100 = growth as untreated, 0 = no growth, -100 = all killed). To be noted: 10 µM.
Take `COc1ccc(C2c3sc4ccc(C)cc4c3Oc3nc(N)nc(N)c32)cc1` (stereo not drawn): the growth was 84.8%.

Consider `Cc1cc(N=C2NC(=O)S/C2=C\c2ccc(F)cc2)n[nH]1`, for which the growth was 20.7%.

Turning to `Cn1cc(-c2nnc(N)nc2-c2c[nH]c3ccccc23)c2cc(Br)cnc21`, the growth was 57.8%.

Consider `O=C(CC(=O)Nc1ccc(Oc2ncnc3scc(Nc4n[nH]c(=S)s4)c23)cc1)Nc1ccc(Cl)cc1`, for which the growth was 93.5%.

On to `O=C1NC2C=CC=CC2/C1=C1/SC(=S)N(C2CC(=O)N(c3ccc(Br)cc3)C2=O)C1=O` (stereo not drawn), for which the growth is 93.4%.

With `CC1(C)CC(=O)C2=C(C1)N(Cc1ccc(C(=O)O)cc1)C1=C(C(=O)CC(C)(C)C1)C2c1ccc(Cl)cc1`, the growth is 101%.

As for `Cc1ccc2c(c1)C(=O)/C(=C/c1ccc([N+](=O)[O-])cc1)S2`, the growth was 49.4%.

In the case of `O=C(Nc1ccc(OCc2ccc(Cl)cc2)cc1)Nc1ccc(Cl)c(C(F)(F)F)c1`, the growth was 25.1%.

Regarding `Cn1cc(-c2nc(N)nnc2-c2c[nH]c3ccccc23)c2cc(Br)cnc21`, the growth is 24.7%.

Take `O=C(CSc1nc2ccccc2c(=O)n1-c1ccc(Cl)cc1)Nc1ccc(-c2nc3ccccc3[nH]2)cc1`: the growth was 7.92% (active).

Turning to `Cc1ccc2c(c1)C(=O)/C(=C/c1c[nH]c3ccccc13)S2`, the growth was 28.6%.

Consider `COc1cccc(O)c1/C=C1\SCc2cc3c(OC)cccc3[o+]c21`, for which the growth was 115%.

With `COc1cc(C2CC(c3ccc(Oc4ccc(Cl)cc4)cc3)=NN2c2nc(-c3ccc(Cl)cc3)c(C#N)c(N3CCOCC3)n2)cc(OC)c1OC` (stereo not drawn), the growth is 101%.

For the molecule `O=C(Nc1ccc(OCC(=O)c2ccc(Cl)cc2)cc1)Nc1ccc(Cl)c(C(F)(F)F)c1`, the growth was 47.7%.

`Cc1ccc2sc3c(c2c1)Oc1nc[nH]c(=O)c1C3c1cccc(F)c1` (stereo not drawn): the growth is 102%.

For `Cc1cc(N=C2NC(=O)/C(=C/c3cc(C(C)(C)C)c(O)c(C(C)(C)C)c3)S2)n[nH]1`, the growth is 15.3%.

Turning to `COc1ccc(C2c3sc4ccc(C)cc4c3Oc3nc[nH]c(=O)c32)cc1` (stereo not drawn), the growth was 67.1%.

As for `COc1cccc(C(=O)CSc2nc(-c3ccc(OCc4ccccc4)c(OC)c3)c(C#N)c(=O)[nH]2)c1`, the growth was 102%.

With `Cc1ccc(COc2ccc(NC(=O)Nc3ccc(Cl)c(C(F)(F)F)c3)cc2)cc1`, the growth was 86.5%.

Take `CC(C)(C)c1cc(/C=C2\S/C(=N/c3ncn[nH]3)NC2=O)cc(C(C)(C)C)c1O`: the growth was 15.1%.

With `Cn1cc(/C=C(/SS/C(=C/c2cn(C)c3cccc(C(=O)O)c23)C(=O)O)C(=O)O)c2c(C(=O)O)cccc21`, the growth was 116%.

With `COc1ccc(C(=O)COc2ccc(NC(=O)Nc3ccccc3)cc2)cc1`, the growth is 101%.

For `CCn1c(SCC(=O)Nc2ccc(-c3nc4ccccc4[nH]3)cc2)nc2ccccc2c1=O`, the growth is -35.5% (active).

In the case of `O=C(Nc1ccc(OCc2ccc(F)cc2)cc1)Nc1ccc(Cl)c(C(F)(F)F)c1`, the growth was 22.3%.

On to `O=C(CC(=O)Nc1ccc(Oc2ncnc3scc(Nc4n[nH]c(=S)s4)c23)cc1)Nc1ccc(Br)cc1`, for which the growth was 101%.

As to `COc1ccc(C(=O)COc2ccc(NC(=O)Nc3ccc(Cl)c(C(F)(F)F)c3)cc2)cc1`, the growth was 54.6%.

`O=C(Nc1ccc(Oc2ncnc3scc(Nc4n[nH]c(=S)s4)c23)cc1)C1(C(=O)Nc2cccc(C(F)(F)F)c2)CC1`: the growth is 103%.

On to `O=C1NC(=S)S/C1=C\c1cn(-c2ccccc2)nc1-c1ccc([N+](=O)[O-])cc1`, for which the growth was 21.7%.

On to `O=C(CSc1nc2ccccc2c(=O)n1-c1ccc(Cl)cc1)Nc1ccc(-c2nc3ccc([N+](=O)[O-])cc3[nH]2)cc1`, for which the growth was 64.2%.

Another experiment deals with MCF7 breast. Described as above. As to conditions: 10 µM.
For `COc1ccc(C2c3sc4ccc(C)cc4c3Oc3nc(N)nc(N)c32)cc1` (stereo not drawn), the growth is 53.8%.

On to `Cc1cc(N=C2NC(=O)S/C2=C\c2ccc(F)cc2)n[nH]1`, for which the growth is 7.74% (active).

With `Cn1cc(-c2nnc(N)nc2-c2c[nH]c3ccccc23)c2cc(Br)cnc21`, the growth was 14%.

Turning to `O=C(CC(=O)Nc1ccc(Oc2ncnc3scc(Nc4n[nH]c(=S)s4)c23)cc1)Nc1ccc(Cl)cc1`, the growth is 11.7%.

On to `O=C1NC2C=CC=CC2/C1=C1/SC(=S)N(C2CC(=O)N(c3ccc(Br)cc3)C2=O)C1=O` (stereo not drawn), for which the growth is 45.7%.

Consider `CC1(C)CC(=O)C2=C(C1)N(Cc1ccc(C(=O)O)cc1)C1=C(C(=O)CC(C)(C)C1)C2c1ccc(Cl)cc1`, for which the growth was 89.6%.

`Cc1ccc2c(c1)C(=O)/C(=C/c1ccc([N+](=O)[O-])cc1)S2`: the growth is 3.81% (active).

Regarding `O=C(Nc1ccc(OCc2ccc(Cl)cc2)cc1)Nc1ccc(Cl)c(C(F)(F)F)c1`, the growth was 1.78% (active).

For `Cn1cc(-c2nc(N)nnc2-c2c[nH]c3ccccc23)c2cc(Br)cnc21`, the growth was 4.57% (active).

For `O=C(CSc1nc2ccccc2c(=O)n1-c1ccc(Cl)cc1)Nc1ccc(-c2nc3ccccc3[nH]2)cc1`, the growth was -68.3% (active).

Take `Cc1ccc2c(c1)C(=O)/C(=C/c1c[nH]c3ccccc13)S2`: the growth is 18.6%.

Consider `COc1cccc(O)c1/C=C1\SCc2cc3c(OC)cccc3[o+]c21`, for which the growth is 90%.

Regarding `COc1cc(C2CC(c3ccc(Oc4ccc(Cl)cc4)cc3)=NN2c2nc(-c3ccc(Cl)cc3)c(C#N)c(N3CCOCC3)n2)cc(OC)c1OC` (stereo not drawn), the growth is 84.6%.

On to `O=C(Nc1ccc(OCC(=O)c2ccc(Cl)cc2)cc1)Nc1ccc(Cl)c(C(F)(F)F)c1`, for which the growth was 51.4%.

For the molecule `Cc1ccc2sc3c(c2c1)Oc1nc[nH]c(=O)c1C3c1cccc(F)c1` (stereo not drawn), the growth is 60.9%.

For the molecule `Cc1cc(N=C2NC(=O)/C(=C/c3cc(C(C)(C)C)c(O)c(C(C)(C)C)c3)S2)n[nH]1`, the growth is 4.33% (active).

Regarding `COc1ccc(C2c3sc4ccc(C)cc4c3Oc3nc[nH]c(=O)c32)cc1` (stereo not drawn), the growth is 69.6%.

Take `COc1cccc(C(=O)CSc2nc(-c3ccc(OCc4ccccc4)c(OC)c3)c(C#N)c(=O)[nH]2)c1`: the growth was 91.3%.

For `Cc1ccc(COc2ccc(NC(=O)Nc3ccc(Cl)c(C(F)(F)F)c3)cc2)cc1`, the growth is 41.6%.

On to `CC(C)(C)c1cc(/C=C2\S/C(=N/c3ncn[nH]3)NC2=O)cc(C(C)(C)C)c1O`, for which the growth is 8.22% (active).

As to `Cn1cc(/C=C(/SS/C(=C/c2cn(C)c3cccc(C(=O)O)c23)C(=O)O)C(=O)O)c2c(C(=O)O)cccc21`, the growth is 92.6%.

Take `COc1ccc(C(=O)COc2ccc(NC(=O)Nc3ccccc3)cc2)cc1`: the growth is 67.2%.

In the case of `CCn1c(SCC(=O)Nc2ccc(-c3nc4ccccc4[nH]3)cc2)nc2ccccc2c1=O`, the growth was -71.7% (active).

In the case of `O=C(Nc1ccc(OCc2ccc(F)cc2)cc1)Nc1ccc(Cl)c(C(F)(F)F)c1`, the growth was 3.2% (active).

Turning to `O=C(CC(=O)Nc1ccc(Oc2ncnc3scc(Nc4n[nH]c(=S)s4)c23)cc1)Nc1ccc(Br)cc1`, the growth was 86.8%.

Turning to `COc1ccc(C(=O)COc2ccc(NC(=O)Nc3ccc(Cl)c(C(F)(F)F)c3)cc2)cc1`, the growth was 17.1%.

For `O=C(Nc1ccc(Oc2ncnc3scc(Nc4n[nH]c(=S)s4)c23)cc1)C1(C(=O)Nc2cccc(C(F)(F)F)c2)CC1`, the growth was 23.3%.

As for `O=C1NC(=S)S/C1=C\c1cn(-c2ccccc2)nc1-c1ccc([N+](=O)[O-])cc1`, the growth is 6.25% (active).

Take `O=C(CSc1nc2ccccc2c(=O)n1-c1ccc(Cl)cc1)Nc1ccc(-c2nc3ccc([N+](=O)[O-])cc3[nH]2)cc1`: the growth is 20.9%.
